From ChEMBL document CHEMBL4513216, “Probing the Open Global Health Chemical Diversity Library for Multistage-Active Starting Points for Next-Generation Antimalarials” (ACS Infect Dis, 2020)
The campaign covered roughly 69,000 compounds. About 8,600 (12%) showed an effect of 50% or more. The full list was thinned out, with strong results kept by preference.

These compounds were tested on Plasmodium berghei (assay: Screen against P. berghei liver stage (PbLuc), transformed with Luciferase, at 10uM). Settings: tested at 10 uM.
Assay type: functional, HepG2

Compound | INHIBITION
Cn1ccnc1C1CCCN(C(=O)c2ccncc2F)C1 (stereo not drawn) | 42.5%
CN(C)C(=O)c1cc(-c2cnc(N)nc2)nc2cc(F)ccc12 | 60.2%
Cc1cn2c(=O)c(-c3ccnc(NC4CCOCC4)n3)cnc2s1 | -9.27%
Cc1ccc(CN2C[C@H](OCCN(C)C)[C@H]3COC[C@H]32)o1 | 14.6%
Cc1nn(C)c(C)c1S(=O)(=O)N1CC[C@@H]2O[C@@H](C)C[C@H]2C1 | 7.5%
Cc1nnc2n1CCN(Cc1ncc(-c3ccc(F)cc3)o1)C2 | 46.1%
Cc1nc(CCNC(=O)NCC(c2ccco2)N(C)C)cs1 (stereo not drawn) | 55.6%
COc1ccccc1COCC(O)CN(C)Cc1cccc(Cl)c1 (stereo not drawn) | 24.6%
O=C(CN1CC(c2ccccc2)CC1=O)NCc1cc2n(n1)CCNC2 (stereo not drawn) | 17.3%
Cc1cccc(NC(=O)CNC(=O)Cn2ncc(Cl)c(Cl)c2=O)c1C | 5.14%
CCCS(=O)(=O)NC(C)C(=O)NCc1ccnc(N2CCCC2)c1 (stereo not drawn) | 14.4%
CCn1ncc2c1C(COCC1CC1)N(Cc1cnn(C)c1)CC2 (stereo not drawn) | -44.2%
CC(C)NC(=O)NC[C@H]1OC[C@@H](NCc2ccncc2)[C@@H]1O | -48.1%
COc1ncnc2c1CCN(C(=O)Cc1cccc(F)c1)CC2 | 52.6%
Cn1ccnc1CN1CC[C@@H](NS(C)(=O)=O)[C@@H]1Cc1ccccc1 | 45.1%
CCN(Cc1nc(C)no1)C(=O)C1CC(=O)N(Cc2cccnc2)C1 (stereo not drawn) | 15.6%
CCOCCN1CCN(Cc2cccc(C(=O)N(C)C)c2)CC1C (stereo not drawn) | -9.37%
Cc1ccc(C(=O)N(C)Cc2nccn2CC(F)(F)F)cn1 | -16.8%
N#Cc1cnc2ccccc2c1N1CCN(CCC(=O)O)CC1 | 5.87%
CN1CCN(Cc2cn3c(n2)CN(Cc2ccc(F)cc2)CC3)CC1 | -17.7%
COC(=O)c1ncccc1N1CCCCC1 | 89.1%
COc1c(CNCc2ccnc(N3CCOCC3)c2)c(C)nn1C | 19.4%
CC(C)Oc1ncnc2c1CCN(Cc1ccco1)CC2 | 50.7%
COc1cccc(-c2ccnc3nc(N4CCCCC4)[nH]c(=O)c23)c1 | 14.3%
CCOc1ccc(Cl)c(C(=O)N2CCCC(N3CCCC3)C2)n1 (stereo not drawn) | 23.3%
Cc1cc(CNC2CCCN(Cc3noc(C4CC4)n3)C2)on1 (stereo not drawn) | 46.2%
COC(=O)c1ccc(C2SCC(=O)Nc3ccsc32)cc1 (stereo not drawn) | 78.1%
CCCS(=O)(=O)N1Cc2nccn2CC(CN(C)C)C1 (stereo not drawn) | -57.5%
